# Measurements taken from PubChem BioAssay.
# Calls of active or inactive are those of the source. Unless noted, how the calls were made is not given here.
# Legend:
# [1] = liver-stage malaria parasite load reduction – cell-based, known kinase inhibitor set, luminescence, hepatoma host viability (AID 624392); details: Plasmodium liver stage in hepatoma cells, luciferase luminescence, concentration not given here; liver cell % of control: measured here: host liver cell viability; parasite % of control: stronger effect = lower value;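 further: infected cells incubated roughly two days before readout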
# [2] = altered dexamethasone sensitivity, NF-kB reporter, cell-based, luciferase, IL-1B stimulus (AID 624486); details: IL-1B + dexamethasone, luminescence; percent of negative control (+Dex): actives lie on both sides, concentration not given here; z-score: measured here: IL-1B alone, no Dex;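 on percent of negative control (+Dex): 100% = mean signal of vehicle control wells on the plate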
# [3] = C. elegans survival during P. aeruginosa infection – whole organism (AID 651566);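 further: tested at 14 µM; sign flipped so higher z means a lower ratio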; details: C. elegans killed by P. aeruginosa, survival ratio
# [4] = pro-inflammatory signaling induction in mouse macrophages – cell-based, murine, luminescence (AID 652131); details: murine macrophage pro-inflammatory reporter, stronger effect = higher value
# [5] = target: Cellular tumor antigen p53 (Homo sapiens) (UniProt P04637); experiment: GFP-p53 level modulators in HPV16+ cells – imaging, known kinase inhibitor set, EGFP/DsRed ratio (AID 1053116); details: GFP-p53 stability, stronger effect = higher value; EGFP object count: measured here: GFP-p53 positive objects count;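 further: cells exposed to compounds for 24 h at 37 °C before reading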
# [6] = inducers of IRF3 signaling, differentiated THP-1 – cell-based, PMA-stimulated THP-1, luminescence (AID 1053176); details: PMA-differentiated THP-1, IRF3 reporter luminescence; stronger effect = higher value
# [7] = MELAS cybrid and Rieske KO viability enhancers – cell-based, MELAS cybrids, Rieske KO mouse fibroblasts, CellTiter-Glo, primary screen (AID 1508586;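 active means mean z-score across replicates of 1.96 or higher in either the MELAS or the Rieske mutant cell line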;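 further: z relative to plate mean and SD of compound and empty wells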); details: low glucose
# [8] = MELAS cybrid survival, CellTiter-Glo 48 h, stronger effect = higher value
# [9] = Rieske KO mouse fibroblast survival, CellTiter-Glo 72 h
# Cellular tumor antigen p53 (Homo sapiens), sequence (P04637 whole entry, looked up): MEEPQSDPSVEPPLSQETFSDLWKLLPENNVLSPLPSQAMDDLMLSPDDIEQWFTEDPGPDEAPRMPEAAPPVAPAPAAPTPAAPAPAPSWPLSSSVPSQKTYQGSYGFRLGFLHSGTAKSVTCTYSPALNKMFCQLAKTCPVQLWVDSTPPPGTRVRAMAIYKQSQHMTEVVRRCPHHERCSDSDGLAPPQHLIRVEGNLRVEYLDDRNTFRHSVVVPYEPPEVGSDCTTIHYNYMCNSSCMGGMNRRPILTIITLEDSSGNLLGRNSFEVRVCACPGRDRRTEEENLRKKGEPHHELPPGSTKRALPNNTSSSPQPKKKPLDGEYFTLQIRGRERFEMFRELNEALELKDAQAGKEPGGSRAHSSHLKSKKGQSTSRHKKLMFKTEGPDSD
SMILES,liver cell % of control [1] [%],parasite % of control [1],percent of negative control (+Dex) [2],z-score [2],z-score [3],z-score [4],EGFP object count [5],EGFP/DsRed ratio [5],fraction signal [6],"z-score [7, 8]","z-score [7, 9]"
COc1ccc2cc(-c3c(-c4ccncc4)nc(-c4ccc(S(C)=O)cc4)n3C)ccc2c1 (stereo not drawn),117,121% (inactive),93.5% (inactive),0.505,-0.78 (inactive),0.151 (inactive),5,0.161 (inactive),-0.0035 (inactive),-0.944 (inactive),-0.225
CC1=C(C(=O)Nc2ccc3[nH]ncc3c2)C(c2ccc(F)cc2)NC(=O)N1 (stereo not drawn),105,158% (inactive),100% (inactive),0.22,0.64 (inactive),-0.296 (inactive),3.5,0.352 (inactive),0.0035 (inactive),0.62 (inactive),-0.219
O=C1NC(=O)C(c2ccc(Cl)cc2)=C1Nc1ccc(Cl)c(C(=O)O)c1,104,127% (inactive),92% (inactive),0.785,0.035 (inactive),0.277 (inactive),4,0.0822 (inactive),-0.003 (inactive),-0.525 (inactive),-0.308
COc1ccc(C2=C(N3CCc4ccccc43)C(=O)NC2=O)cc1,80.9,77.5% (inactive),84% (inactive),-0.36,0.12 (inactive),-0.139 (inactive),7.5,0.229 (inactive),-0.0035 (inactive),-0.15 (inactive),-0.362
CCN(CC)S(=O)(=O)c1ccc(OC)c(Nc2ncc(-c3ccccc3)o2)c1,168,80% (inactive),91% (inactive),0.485,-0.36 (inactive),-0.177 (inactive),3,0.245 (inactive),-0.012 (inactive),-0.446 (inactive),-0.197
CS(=O)(=O)CCNCc1ccc(-c2ccc3ncnc(Nc4ccc(OCc5ccccc5)c(C(F)(F)F)c4)c3c2)o1,107,128% (inactive),91.5% (inactive),-0.11,-1.4 (inactive),0.401 (inactive),6,0.123 (inactive),-0.0055 (inactive),0.000746 (inactive),-0.326
Cc1ccc(NC(=O)c2ccnc(N3CCCC3)c2)cc1-c1ccc(C(=O)NCC2CC2)cc1,90.4,91.3% (inactive),104% (inactive),0.86,-0.79 (inactive),-0.27 (inactive),6,0.0951 (inactive),-0.0005 (inactive),-0.285 (inactive),-0.118
CN1CCN(Cc2ccc(-c3cc4ncnc(Nc5ccc(OCc6cccc(F)c6)c(Cl)c5)c4s3)o2)CC1,69.8,97% (inactive),86.5% (inactive),-0.395,0.455 (inactive),-0.527 (inactive),11.5,0.213 (inactive),0.006 (inactive),0.235 (inactive),-0.538
CCCN(CCS(C)(=O)=O)Cc1ccc(-c2ccc3ncnc(Nc4ccc(OCc5cccc(F)c5)c(Cl)c4)c3c2)o1,100,108% (inactive),74.5% (inactive),-1.22,1.21 (inactive),1.79 (inactive),4.5,0.083 (inactive),-0.0115 (inactive),-0.517 (inactive),-0.151
NS(=O)(=O)c1ccc(N=Nc2c(O)[nH]c3ccc(C(=O)NCCCn4ccnc4)cc23)cc1,94,116% (inactive),83% (inactive),-0.125,0.195 (inactive),0.038 (inactive),6,0.239 (inactive),-0.0065 (inactive),-0.0137 (inactive),-0.000813
CCn1c(-c2nonc2N)nc2c(C#CC(C)(C)O)nc(OC[C@@H](N)c3ccccc3)cc21,87.1,48.7% (inactive),108% (inactive),3.72,0.96 (inactive),-1.1 (inactive),19.5,0.658 (inactive),-0.0095 (inactive),-0.774 (inactive),0.238
Cc1nnc(-c2ccc(C)c(-c3ccc(C(=O)Nc4cccc(C#N)c4)cc3)c2)o1,117,154% (inactive),100% (inactive),0.575,-0.18 (inactive),-0.619 (inactive),1.5,0.0236 (inactive),-0.004 (inactive),-0.755 (inactive),-0.283
CCc1nn2ncccc2c1-c1ccnc(NC2CC2)n1,131,61.2% (inactive),102% (inactive),-0.225,0.555 (inactive),-0.174 (inactive),3.5,0.117 (inactive),0.007 (inactive),-0.448 (inactive),-0.208
COc1cccc(-n2ncc3c(N/N=C/c4ccc(F)cc4)ncnc32)c1,104,96.2% (inactive),93.5% (inactive),0.76,-1.12 (inactive),-0.343 (inactive),9,0.197 (inactive),-0.0025 (inactive),1.48 (inactive),-0.0554
Clc1ccc(CNc2nccc(-c3cnn4ncccc34)n2)cc1,78.2,176% (inactive),26.5% (active),-7.22,0.125 (inactive),-1.14 (inactive),1,0.0281 (inactive),0 (inactive),0.484 (inactive),-0.266
CS(=O)(=O)Nc1ccc(N=Cc2c(O)[nH]c3ccccc23)cc1,95.2,107% (inactive),108% (inactive),1.36,0.265 (inactive),2.34 (inactive),4,0.123 (inactive),-0.0045 (inactive),1.4 (inactive),-0.36
COc1ccccc1-c1cc(/C=C2\C(=O)Nc3ncc(Br)cc32)cc(Br)c1O,102,116% (inactive),96% (inactive),-0.115,0.69 (inactive),-0.578 (inactive),1,0.142 (inactive),0.0015 (inactive),-0.581 (inactive),-0.341
Fc1ccc(-c2ncn(C3CCNCC3)c2-c2ccnc(Oc3ccc4c(c3)OCO4)n2)cc1,71.9,187% (inactive),107% (inactive),0.635,0.22 (inactive),0.062 (inactive),6.5,0.159 (inactive),-0.0065 (inactive),-0.249 (inactive),-0.36
